# Source: PubChem BioAssay (NCI)
# The panel holds about 83,000 compounds, 20% with a hit somewhere; the sample as a whole holds those more often.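 Interpretation: 100, growth as untreated; towards 0, rising growth inhibition; 0, no net growth; 0 to -100, cell death. Compounds scoring below 10 were considered active.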 Activity calls are given as the source filed them.
# Test system: UO-31 renal
# Experiment: NCI-60 one-dose screen, 48 h (100 = growth as untreated, 0 = no growth, -100 = all killed)
# Settings: 10 µM unless noted
# Description: Growth inhibition of the UO-31 human tumor cell line is measured as a screen for anti-cancer activity. Cells are grown in 96 well plates and exposed to the test compound for 48 hours. Compounds are tested at a single concentration, which is 10^-5 M for most compounds. The reported endpoint is percent growth (GI% or GIPRCNT), where numbers from 0 - 100% represent growth inhibition, and numbers from -100% - 0 represent cell death. For example, a value of 40 represents 60% growth inhibition. A value of 0 means no net growth occurred over the course of the experiment. A value of -40 indicates 40% of cells at the beginning of the experiment died by the end of the experiment. A value of -100 means all cells are dead at the end of the experiment.
# NCI-60 Human Tumor Cell Lines Screen was performed using the standard one-dose NCI protocol, which is described in more detail at https://dtp.cancer.gov/discovery_development/nci-60/default.htm.
# Compounds with GIPRCNT values below 10 were considered active. Activity score was based on GIPRCNT using the following formula: […]
# Score is 0 for GIPRCNT values of 100 or above, 50 for GIPRCNT values of 0, and 100 for GIPRCNT values of -100.
row,Structure (SMILES),growth
1,C=C(c1ccc(C(=O)O)c(F)c1)c1cc2c(cc1C)C(C)(C)C=CC2(C)C,81.4% (inactive)
2,O=C(Nc1ccc2[nH]ncc2c1)c1csc(Nc2ccccc2)n1,45.5% (inactive)
3,COc1ccc(C(=O)/C=C/c2ccc(Cl)cc2)cc1S(N)(=O)=O,33.1% (inactive)
4,CCN=c1sc2c(n1NC(=O)c1cc3ccc1CCc1ccc(cc1)CC3)C(=O)c1ccccc1C2=O,-73.1% (active)
5,CC(C)=CC(=O)C1C(=O)c2ccccc2C1=O,92.3% (inactive)
6,Fc1ccc(/C=C/c2cc(/C=C/c3ccc(F)cc3)n(-c3cc(F)cc(F)c3)n2)cc1,82.8% (inactive)
7,COc1ccc(-c2cc(-c3ccc(Cl)cc3)c(C#N)c(=O)n2CCCCC(=O)NO)cc1,-16.4% (active)
8,N#C/C(=C/C=C/c1ccccc1)S(=O)c1ccccc1 (stereo not given),-63.4% (active)
9,COc1cccc2cc(N(C)c3ncnc4ccccc34)ccc12,25.4% (inactive)
10,COC(=O)[C@@H](Cc1c[nH]c2ccccc12)NC(=O)[C@H](Cc1ccccc1)NCc1ccncc1,71.9% (inactive)
11,COc1cc(/C=C/c2cc(/C=C/c3ccc(O)c(OC)c3)n(C(=O)Nc3ccc(C)cc3C)n2)ccc1O,-38.7% (active)
12,COc1nc2ccccc2cc1/C=[N+](\[O-])c1ccccc1,43.9% (inactive)
13,COc1cccc(/C=C2\CCc3ccccc3C2=O)c1,72.5% (inactive)
14,COc1cc2ncnc(Nc3ccc(S(=O)(=O)Nc4cc(C)on4)cc3)c2cc1OCCCN1CCOCC1,88.1% (inactive)
15,CN(C)c1ccc(Cc2cc(-c3ccccc3)nn(C/C(=N/O)c3ccccc3)c2=O)cc1,36.1% (inactive)
16,CCN1C(=O)N(CC)C2C1NN=c1s/c(=C3\C(=O)N(C)c4ccccc43)c(=O)n12 (stereo not given),43.6% (inactive)
17,CCN(CC)CCCNc1cc(OC)cc2cccnc12,91.6% (inactive)
18,COc1ccc(NC(=O)c2ccc(Cl)cc2Cl)cc1,96.5% (inactive)
19,CC/C(=C(/c1ccc(Cl)cc1)c1ccc(OCCCN(C)C)cc1)c1ccc(OC)cc1,62.5% (inactive)
20,CCOC(=O)c1cnc2sc(-c3ccc(OC)cc3)nc2c1Cl,78.8% (inactive)

row,Structure (SMILES),growth
1,O=C(/C=C/c1ccco1)c1ccc(Nc2ccnc3cc(Cl)ccc23)cc1,94.8% (inactive)
2,COc1ccc(-c2cc(-c3ccc(N(C)C)cc3)nc(NC(=O)c3cccnc3)n2)cc1,80.6% (inactive)
3,COc1ccc(/C=C/C(=O)c2ccc(-n3cc(CN4CCN(c5cc6c(cc5F)c(=O)c(C(=O)O)cn6C5CC5)CC4)nn3)cc2)cc1,54.9% (inactive)
4,CCOC(=O)c1c(C)c2c(n1Cc1ccccc1)CSc1cc(C#N)c(=O)[nH]c1-2,85.6% [100 µM] (inactive)
5,Cc1ccc(C23CCC(=O)N2CCc2cncn23)cc1 (stereo not given),96.8% (inactive)
6,C=C1C(=O)O[C@H]2[C@H]1CC/C(COC(=O)NCc1ccc(Cn3c(=O)sn(CCCC)c3=O)cc1)=C\CC[C@@]1(C)O[C@@H]21,3.12% (active)
7,CCOC(=O)c1c(C)nc2c(c1N)C(=O)C(=O)N2CCc1ccc(OC)c(OC)c1,57.5% (inactive)
8,O=c1c(Cc2ccc(F)cc2)cc(-c2ccccc2)nn1C/C(=N/O)c1ccccc1,30.9% (inactive)
9,CCN(CC)CCN1C(=O)c2c(c(C)c3c(oc4cc(OC)ccc43)c2C)C1=O,-43.7% (active)
10,CCN1C(=O)N(CC)C2C1NC(=S)N2/N=C/C=C/c1cccs1 (stereo not given),44.9% (inactive)
11,O=C(O)/C=C/c1cn(-c2ccccc2)nc1-c1ccc(F)cc1,60.7% (inactive)
12,O=[N+]([O-])c1ccc(Oc2cccc3c(Oc4ccc([N+](=O)[O-])cc4[N+](=O)[O-])cccc23)c([N+](=O)[O-])c1,72.8% (inactive)
13,CC(C)(C)n1cc(-c2ccnc(NCCNS(=O)(=O)c3ccc(Br)cc3)c2)c(-c2cccc(O)c2)n1,22.7% (inactive)
14,O=C(OCC(O)C(=O)NC12CC3CC(CC(C3)C1)C2)c1cccc(Br)c1 (stereo not given),84.9% (inactive)
15,COc1cccc(/C=C/C(=O)/C=C(/C=C/c2cccc(OC)c2OC)OB(F)F)c1OC,37.8% (inactive)
16,O=C1C=CC2(O)OC(c3ccccc3)CC(=O)C2=C1O (stereo not given),62.7% (inactive)
17,COc1ccc(NC(=O)c2ccc(NC3=C(c4ccc(Cl)cc4)C(=O)NC3=O)cc2)cc1,64.6% (inactive)
18,CCOC(=O)C#Cc1c(CC(=O)OCC)nnn1[C@H]1O[C@@H](CO)[C@@H]2OC(C)(C)O[C@@H]21,15.7% (inactive)
19,Cn1cc(-c2csc(-c3cn(CCO)c4ccc(F)cc34)n2)c2cccnc21,70.7% (inactive)
20,COC(=O)CNC(=O)c1ccc(NC(=O)c2[nH]c(C)c(Cl)c2Cl)c(O[C@H]2CCNC2)c1,84.8% (inactive)
